# Measured values taken from PubChem BioAssay (NCI).
# This is part of a sample that, as a whole, favours compounds with a hit. Of some 83,000 tested, about 20% had one in any assay.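 Testing used 96-well plates and a 48-hour single-concentration exposure. Example: -40 means 40% of the starting cells died.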 A number with no mark means an inactive call. Active and inactive are the calls of the source. How the source made its calls: active means growth percent below 10; inactive means the rest.
# Tests used:
# Assay in all cases: NCI-60 one-dose screen, 48 h (100 = growth as untreated, 0 = no growth, -100 = all killed)
# Details in all cases: 10 µM
# HCT-15 colon = tested on: HCT-15 colon
# HT29 colon = tested on: HT29 colon
# SNB-75 CNS = tested on: SNB-75 CNS
# SNB-19 CNS = tested on: SNB-19 CNS
# U251 CNS = tested on: U251 CNS
# PC-3 prostate = tested on: PC-3 prostate
# SK-MEL-5 melanoma = tested on: SK-MEL-5 melanoma
# UACC-62 melanoma = tested on: UACC-62 melanoma
# SK-MEL-28 melanoma = tested on: SK-MEL-28 melanoma
# LOX IMVI melanoma = tested on: LOX IMVI melanoma
SMILES,growth (HCT-15 colon),growth (HT29 colon),growth (SNB-75 CNS),growth (SNB-19 CNS),growth (U251 CNS),growth (PC-3 prostate),growth (SK-MEL-5 melanoma),growth (UACC-62 melanoma),growth (SK-MEL-28 melanoma),growth (LOX IMVI melanoma)
CCOC(=O)C(Cc1ccccc1)N1C(=O)/C(=C/N2N=C(c3ccc(OC)cc3)CC2c2ccc3ccccc3c2)SC1=S (stereo not drawn),-67.4% (active),-2.97% (active),40.6%,14.9%,-26.8% (active),18.9%,-98.2% (active),-76.7% (active),9.31% (active),
Nc1n[nH]c2cccc(C#Cc3cccc(NC(=O)Nc4cc(C(F)(F)F)cc(C(F)(F)F)c4)c3)c12,-81.8% (active),-49.7% (active),-0.721% (active),-19.7% (active),-78.5% (active),-4.77% (active),-100% (active),-90.9% (active),-88.5% (active),
CN1CCN(c2ccc(Nc3nc(N4CCN(S(=O)(=O)c5ccc(F)cc5)CC4)c4sccc4n3)cc2)CC1,-79.8% (active),-63.1% (active),-97.9% (active),-98.1% (active),-98.5% (active),-18.4% (active),-100% (active),-93.3% (active),-95.4% (active),-91.7% (active)
COc1ccc2c3nc4cc(C)c(C)cc4nc3n(CCN(C)C)c2c1,1.95% (active),31.4%,21.5%,9.9% (active),-73.1% (active),21.2%,-80.7% (active),3.37% (active),-63.9% (active),
Nc1nc2c(F)c(F)c(F)c(F)c2s1,102%,104%,83.1%,99.8%,96.5%,104%,95.7%,96.6%,109%,
Cn1cc(-c2cc(N)n3nc(-c4c[nH]c5ccc(Br)cc45)cc3n2)c2cc(Br)cnc21,-96.3% (active),-86.3% (active),-19.6% (active),-35.9% (active),-76.5% (active),-44.8% (active),-99% (active),-75% (active),-87.1% (active),-94.5% (active)
COc1ccc(-c2c(N)c(=O)n(C)c3ccccc23)cc1,49.7%,59.9%,75.4%,62.1%,47.8%,46.9%,57.7%,38.1%,86.5%,
Cc1cc2c(c(O)c1Br)-c1ncoc1C(=O)[C@]1(C)CC[C@H](C(C)C)[C@H]21,7.31% (active),5.42% (active),59.6%,45%,26.7%,9.6% (active),-29.9% (active),33.1%,46.6%,
C/C(=C\CC/C=C(\C)CC/C=C(\C)CC[C@@H](O)C(C)(C)O)CC/C=C(\C)CC[C@@H](O)C(C)(C)O,21.1%,-67% (active),70.2%,61.4%,33.2%,7.84% (active),-16.3% (active),46.2%,38%,
Nc1cc(-c2cccc(C(=O)NCc3ccc4c(c3)OCO4)c2)ccn1,95.8%,111%,86%,95.2%,92.2%,103%,91.7%,93.4%,103%,
COc1ccc(-c2nc(S(=O)(=O)c3ccc(C)cc3)c(S(=O)(=O)CC(=O)N(C)Cc3ccccc3)o2)cc1,-39.6% (active),8.42% (active),78.7%,72.1%,23.6%,63.7%,78.4%,46.7%,64.8%,
C=C1CCC2C3(C)COC(c4c(F)cccc4F)OC3CCC2(C)C1C/C=C1/C(=O)OCC1O (stereo not drawn),-18.7% (active),3.23% (active),23.2%,-7.73% (active),-94.2% (active),5.05% (active),-65.5% (active),-4.04% (active),-51.2% (active),
COc1ccc(C(=O)/C=C/c2cc(F)cc(C(F)(F)F)c2)cc1S(N)(=O)=O,-77.9% (active),-68.3% (active),63.2%,-92.6% (active),-72.9% (active),-10.2% (active),3.71% (active),-55.5% (active),-68.4% (active),
Cc1ccc(/C=C/C(=O)c2ccc(NC(=O)CSc3nnc(-c4c[nH]c5ccccc45)n3-c3ccccc3)cc2)cc1,79.5%,100%,91.5%,87.9%,78.5%,71.8%,94%,75.8%,99.1%,
O=C1Nc2ccc(Cl)cc2/C1=C/c1cccc(OCc2ccccn2)c1,-66.8% (active),-63.8% (active),34.8%,0.791% (active),-90.7% (active),-9.7% (active),-47.3% (active),-81.2% (active),-49.2% (active),
CCOP(=O)(OCC)O[C@H]1CCC(=O)[C@@H]2[C@H]1[C@H]1C[C@@H]3[C@@]4(C)CCCC(C)(C(=O)OC)[C@@H]4CC[C@@]23C=C1C(C)C (stereo partly drawn),49.8%,42.5%,100%,68.1%,42.1%,23.5%,18.1%,46.1%,72.7%,
O=c1cc(-c2ccccc2)oc2cc(OCCCNCc3ccccc3)cc(O)c12,-67.1% (active),-59.7% (active),23.9%,48.2%,-79.8% (active),-0.767% (active),-99.6% (active),-55.7% (active),-88.8% (active),-97.8% (active)
CSc1nc(-c2cccc(C)c2)c2cc(-c3ccccc3)n(C)c2n1,15.3%,9.09% (active),-2% (active),30.2%,17.4%,21.7%,-44.7% (active),11.1%,34.7%,
Cc1ccc(S(=O)(=O)c2nc(-c3ccccc3)oc2S(=O)(=O)CC(=O)N2CCCC2)cc1,-78.2% (active),-81.7% (active),14.7%,68.2%,-77.5% (active),4.7% (active),26.5%,-85.4% (active),-100% (active),
COc1cc2c(cc1OC)/C(=C\c1sc(Nc3ccc(O)cc3)nc1O)C(C(=O)O)=N2,24.1%,10%,-16.4% (active),24.3%,18.6%,19.1%,14.4%,20%,47.6%,
CCOC(=O)c1c(CSc2ccccc2)n(C)c2cc(CN(C)C)c(O)c(CN(C)C)c12,20.5%,19.8%,89.4%,60.2%,30%,25.1%,36.4%,48.2%,48.6%,
O=C1Nc2cc(Cl)ccc2/C1=C/c1cccc(OCc2ccccc2)c1,-24.8% (active),-43.8% (active),16.8%,0.636% (active),-64.6% (active),6.84% (active),-98% (active),-32.6% (active),4.09% (active),
C#Cc1ccc(S(=O)(=O)Nc2cccc(-c3csc(NC(C)=O)n3)c2)cc1,67.1%,71.4%,60.4%,83.6%,81.8%,62.3%,43.2%,48.7%,89.4%,
C/C(=C\c1ccc(O)cc1O)c1ccc2ccc(O)cc2[o+]1,12.3%,93.1%,98.1%,71%,23.5%,62.7%,76.3%,59.5%,62.3%,2.95% (active)
Cc1cc(=O)oc2cc(OCCCCOc3ccc(/C=C/C(=O)Nc4cccc(Cl)c4)cc3)ccc12,60.3%,86.4%,87.7%,74.7%,56.8%,91.2%,60.6%,75.3%,86.8%,64.4%
C/C(=N\NC(N)=S)c1ccc(Nc2nc(SC(C)C)nc(-c3ccccc3)c2C#N)cc1,77.1%,57.9%,104%,63.5%,32%,59.2%,75.5%,48.1%,80.9%,
COc1ccc(C(=O)Nc2sc3c(c2C#N)CCC(=O)C3)cc1C(F)(F)F,-69.8% (active),-31.4% (active),-15.2% (active),-5.9% (active),3.33% (active),8.45% (active),-92.2% (active),-25.5% (active),-12.6% (active),-15% (active)
C=C1CCC2C3(C)COC(c4ccccc4F)OC3CCC2(C)C1C/C=C1/C(=O)OCC1O (stereo not drawn),-20% (active),-14.6% (active),-58.3% (active),-93.4% (active),-95.4% (active),-17.5% (active),-91.1% (active),-7.01% (active),-66.1% (active),
